# Assay results from PubChem BioAssay AID2284347 (EPA ToxCast).
# Results filed as inconclusive are left out. Calls of active or inactive are those of the source. The calls were made as follows: active = hit-call score of the fitted dose curve at least 0.9, where 1 is the maximum; inconclusive = response in the unintended direction; inactive = score below 0.9.
# Tested on: rainbow trout Peroxisome Proliferator-activated Receptor alpha (PPARa), gene 110490141
# Assay: ATG_rtPPARa_EcoTox2: Attagene TRANS-FACTORIAL EcoTox-2 HepG2 Assay for rainbow trout Peroxisome Proliferator-activated Receptor alpha (PPARa)
# Method: ATG_EcoTox2 is a cell-based, multiplexed assay created by modifying the existing Attagene TRANS-FACTORIAL system to include a panel of nuclear receptors from some or all the following species: human (Homo sapiens), african clawed frog (Xenopus laevis), rainbow trout (Oncorhynchus mykiss), japanese medaka (Oryzias latipes), and zebrafish (Danio rerio). The ECOTOX2-FACTORIAL format uses HepG2, a human liver cell line, with measurements taken at 24 hours after chemical dosing in a 24-well plate. ATG_rtPPARa_EcoTox2 is one of 29 assay components calculated in the ATG_EcoTox2 assay. It is designed to make measurements of mRNA induction, a form of inducible reporter, as detected with fluorescence intensity signals by Reverse transcription polymerase chain reaction (RT-PCR) and Capillary electrophoresis technology.The assay endpoint ATG_frPPARa_EcoTox2 was analyzed in the positive analysis fitting direction relative to DMSO as the negative control and baseline of activity. Using a type of inducible reporter, measures of mRNA for gain-of-signal activity can be used to understand the reporter gene at the transcription factor-level as they relate to the gene PPARa. Furthermore, this assay endpoint can be referred to as a primary readout, because this assay has produced multiple assay endpoints where this one serves a reporter gene function. […]
row,Structure (SMILES),AC50
1,O=S(=O)(O)C(F)(F)C(F)(F)C(F)(F)C(F)(F)C(F)(F)C(F)(F)F,30.6 µM (active)
2,O=C(O)C(F)(F)C(F)(F)C(F)(F)C(F)(F)C(F)(F)C(F)(F)C(F)(F)F,54.2 µM (active)
